# This is a sample that favours compounds with a hit; in the whole collection about 5.4% have one here.
# LASV entry inh: qHTS for Inhibitors of binding or entry into cells for Lassa Virus | 300,000 tested, 1.2% active | Lassa virus pseudotype entry inhibition, cell reporter | Potency, µM (titrated, usually from 37.9 µM), without a hit: at the top dose activity change, negative = inhibition, actives largely listed as inhibitors; calls by dose curve; tested in HEK293 cells; further: nearly all actives have a fitted effect of over 50% in size
# Sm TGR inh: qHTS Assay for the Inhibitors of Schistosoma Mansoni Peroxiredoxins. purified TGR, DTNB reduction, TNB absorbance 405 nm. Potency, µM (doses to about 114 µM), without a hit: at the highest dose activity change, negative = inhibition, actives largely listed as inhibitors. 360,000 tested, 3% active. AID 485364, 2010; active means well fitted inhibition curve with a large enough effect; inconclusive means small, poorly fitted or top-dose-only effect; inactive means no such curve, though single readings can be large or run the other way; further: nearly all actives have a fitted effect of over 60% in size
#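 TGR 20 nM + NADPH 100 uM (dispensed conc.), cpd preinc 15 min RT; start with NADPH (500 uM addition) then DTNB (15 mM addition). Kinetic TNB absorbance, 405 nm filter. Four-parameter Hill fit across titration.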
# Vaccinia mCherry: qHTS for Stage-Specific Inhibitors of Vaccinia Orthopoxvirus: mCherry Reporter Primary qHTS; Vaccinia virus mCherry reporter infection, fluorescence; Potency, µM (doses to about 36.5 µM), for inactives: at the highest dose activity change, negative = inhibition, most hits filed as inhibitors; 310,000 tested, 0.63% active; AID 720579, 2013; calls by dose curve; tested in A549 cells; further: nearly all actives have a fitted effect of over 35% in size
# MARV entry inh: qHTS for inhibitors of binding or entry into cells for Marburg Virus | 300,000 tested, 1.8% active | AID 540276, 2011 | Marburg virus pseudotyped entry inhibition, cell reporter | Potency, µM (doses to about 37.8 µM), for the others: top-dose activity change, negative = inhibition, usual class: inhibitors; calls by dose curve; tested in HEK293 cells
# Vaccinia Venus: qHTS for Stage-Specific Inhibitors of Vaccinia Orthopoxvirus: Venus Reporter Primary qHTS; 330,000 tested, 0.46% active; Vaccinia virus Venus reporter expression, fluorescence; Potency, µM (series often up to 36.5 µM), for the others: at the top dose activity change, negative = inhibition, usual class: inhibitors; calls by dose curve; tested in A549 cells; further: nearly all actives have a fitted effect of over 30% in size
# FMDV inh: High Throughput Screening for Foot and Mouth Disease Virus Antivirals | 410,000 tested, 1.2% active | FMDV antiviral cell-based qHTS | Potency, µM (doses to about 57.9 µM), for inactives: at the top dose activity change, negative = inhibition, most hits filed as inhibitors; calls by dose curve; tested in HEK293T cells; further: read-out not given here; nearly all actives have a fitted effect of over 45% in size
# * marks the source's active call; other numbers are inactive results; i = inactive; ? = inconclusive; / = no result shown; [ ] = remark or other dose. On the % scale 0 is the no-effect control and ±100 the full control effect; potency means the concentration at half of the fitted maximal effect.
SMILES,LASV entry inh,Sm TGR inh,Vaccinia mCherry,MARV entry inh,Vaccinia Venus,FMDV inh
CS(=O)(=O)c1nc(-c2ccc(Br)cc2)cc(-c2ccccc2)c1C#N,5.8µM*,-2%,/,?,/,?
COc1ccc(NS(=O)(=O)c2cccc(NC(=O)NC3CCCCC3)c2)cc1,2µM*,-1%,-4%,?,?,-17%
COc1cccc(/C=C2\SC(=S)N(CCC(=O)Nc3ccc(O)cc3)C2=O)c1,/,-1%,/,/,/,38%
CC(C)OC(=O)c1c(NC(=O)C2CC=CCC2C(=O)O)sc2c1CCCCC2 (centres undefined),11%,-23%,-2%,?,-14%,-10%
COc1cccc(C(c2c(O)nc(SC)n(C)c2=O)c2c(O)nc(SC)n(C)c2=O)c1,-8%,7.1µM*,/,-8%,/,-5%
COc1ccc(OC)c(Nc2ncnc3sccc23)c1,/,-1%,/,/,/,-1%
CC(C)C1Cc2c(sc3[nH]c(=S)n(Cc4ccccc4)c(=O)c23)CO1 (centres undefined),0.79µM*,-12%,-15%,?,0%,?
COc1ccc(OC)c(CCNC(=O)c2cc3c(=O)n(C)c4ccccc4c3n2C)c1,?,-2%,-11%,13%[46.1 µM],-17%,?
CCCCN(CC)Cc1ccc(CNC(=S)Nc2cccc(F)c2)o1,20%,40µM*,-9%,?,-16%,-14%
COc1cccc2cc(C(=O)Nc3ccc(CC(=O)O)cc3)c(=O)oc12,?,-6%,5%,10µM*,12%,?
CCc1nnc(SCC(=O)N(C)c2ccccc2)c2cc3sccc3n12,-6%[46.1 µM],1%,-17%,/,-13%,?
COc1ccc(/C=C/C(=O)N2CCC(C(N)=O)CC2)cc1S(=O)(=O)N1CCOCC1,?,8%,-10%,-2%,-4%,22%
Cc1cc(C)nc(Sc2ncnc(N)c2[N+](=O)[O-])n1,-13%,4µM*,-4%,?,-6%,13µM*
CC(C)c1ccc(NCCC(=O)c2cccs2)cc1,22%,3.2µM*,-12%,?,-5%,16%
Cc1ccccc1Cn1c(SCc2ccc(C(=O)NC(C)c3ccccc3)cc2)nc2ccncc21 (centres undefined),-6%[46.1 µM],2%,?,?,?,-22%
NC(Cc1cc(O)c(O)cc1O)C(=O)O (centres undefined),?,16µM*,-6%,4µM*,-11%,/
CCOc1cc(CNCCc2ccc(S(N)(=O)=O)cc2)cc(Cl)c1OCc1ccccc1,?,7%,/,?,/,20µM*
O=C(c1ccc([N+](=O)[O-])o1)N(Cc1nnc(-c2ccccc2Cl)o1)C1CC1,/,50µM*,/,/,/,8%
Cc1ccnc(NC(=O)c2ccc(C(=O)c3ccccc3)cc2)c1,2.2µM*,9%,-7%,6.3µM*,-13%,-39%
ClCC1=Nc2cccc3cccc(c23)N1,/,28µM*,/,/,/,/
O=C1CC(Nc2ccc(N3CCOCC3)cc2)C(=O)N1c1ccccc1 (centres undefined),2%,35µM*,-15%,4%,1%,/
COc1ccc(C(=O)NN/C(=N/S(=O)(=O)c2ccc(C)cc2)c2ccccc2)cc1,8.9µM*,2%,i,?,-10%,63%
Cc1cc(/C=C2\C(=O)NC(=O)N(c3cccc(F)c3)C2=O)c(C)n1-c1cc(C(=O)O)cc(C(=O)O)c1,1%,?,-9%,?,2%,11%
COc1ccc(C(c2c(C)n(C)n(-c3ccccc3)c2=O)c2c(C)n(C)n(-c3ccccc3)c2=O)cc1O,-9%[46.1 µM],-6%,-18%,-28%[46.1 µM],-10%,-21%
CCOC(=O)c1sc(NC(=O)Nc2ccccc2)cc1C,14µM*,2%,16µM*,16µM*,13µM*,38%
SMILES,LASV entry inh,Sm TGR inh,Vaccinia mCherry,MARV entry inh,Vaccinia Venus,FMDV inh
O=C(O)c1ccc(/C=N/NC(=O)C(O)(c2ccccc2)c2ccccc2)cc1,6%[46.1 µM],2%,-12%,-1%[46.1 µM],-14%,-6%
COc1ccc(/C=C2/CCCC(CN(C)C)C2=O)cc1 (centres undefined),-13%,/,-5%,-16%,-10%,-13%
COc1ccccc1OCCCN1C(=O)C(=O)c2cccc(C)c21,/,3.2µM*,/,/,/,7%
CCOC(=O)c1ccc(N2C(=O)CC(N3CCC(C(N)=O)(N4CCCCC4)CC3)C2=O)cc1 (centres undefined),0%,28µM*,-12%,13%,-9%,/
CCOc1ccccc1OCC(=O)NCc1ccco1,-6%,20µM*,-11%,20%,-4%,/
C/C(=N\NC(=O)c1cccnc1)c1ccccc1,26%,6%,-12%,?,-4%,71%
CCCOc1c(OC)cccc1C1CC(=O)Nc2cc3c(cc21)OCCO3 (centres undefined),?,9%,?,?,?,0%
CCOc1ccccc1-c1cc(C(=O)N/N=C/c2cccnc2)c2ccccc2n1,?,/,-12%,5.6µM*,8%,-14%
CCC(Sc1ncccc1C(=O)Oc1ccccc1Cl)C(=O)Nc1ccccc1OC (centres undefined),24%[46.1 µM],1%,-2%,/,-4%,-8%
CCCCN(CC)C(=O)CSc1nc2n[nH]c(C)c2c(=N)n1-c1cccc(Cl)c1,?,9%,?,/,-30%,?
Cn1c(=O)c2[nH]c(CCCCCc3nc4ccccc4[nH]3)nc2n(C)c1=O,2%,/,-7%,?,-21%,-8%
COc1cc(CNc2ccc3[nH]c(=O)[nH]c3c2)ccc1OCc1ccccc1F,-10%[46.1 µM],0%,?,?,?,-15%
O=C(C1CCN(S(=O)(=O)Cc2ccccc2)CC1)N1CCN(c2ccccc2)CC1,-24%[46.1 µM],-3%,0%,?,-7%,-29%
CC(/C=C/c1ccco1)=N\NC(=O)c1cccc(Cl)c1,-5%,-34%,-10%,-7%,-16%,20%
Cc1nc2ncnn2c(C)c1CCC(=O)NCCCN1CCN(c2cccc(Cl)c2)CC1,2%,79µM*,-3%,-11%,-11%,0%
c1ccc(-c2nc(-c3ccccn3)nc(-c3ccccn3)n2)nc1,-6%,-3%,11%,-1%,-4%,-19%
CCOc1ccc(C(=O)Nc2cccc(-c3nc4cccnc4o3)c2)cc1Cl,26µM*,1%,/,8%,/,8%
BrC(=C\c1ccccc1)/C=N/Nc1nc2ccccc2[nH]1,?,20µM*,-18%,?,-22%,6%
CC(C)CN1C(=O)NC(NC(=O)c2ccco2)(C(F)(F)F)C1=O (centres undefined),?,-18%,-12%,-4%,-8%,-1%
N#CC(=C=[N-])c1nc2ccccc2nc1-[n+]1cccc(NC(=O)c2ccccc2)c1,/,40µM*,/,/,/,10%

# Screening data deposited in PubChem by National Center for Advancing Translational Sciences (NCATS).
